Source: PubChem BioAssay (National Center for Advancing Translational Sciences (NCATS))
A selection: hits, their analogues and other compounds. The true share with any hit is near 12%.
JMJD2A Tudor inh – inhibitors of human JMJD2A Tudor domain; O75164; AlphaScreen JMJD2A-Tudor / H3K4me3 peptide binding; Potency, µM (top dose mostly 114 µM), for the others: top-dose activity change, negative = inhibition, hits mostly inhibitors; 390,000 tested, 4.4% active; note: % is set by controls: 0 for no effect and ±100 for the full control effect; nearly all actives have a fitted effect of over 50% in size
Target sequence (O75164 whole entry, looked up, the tested form may be a part): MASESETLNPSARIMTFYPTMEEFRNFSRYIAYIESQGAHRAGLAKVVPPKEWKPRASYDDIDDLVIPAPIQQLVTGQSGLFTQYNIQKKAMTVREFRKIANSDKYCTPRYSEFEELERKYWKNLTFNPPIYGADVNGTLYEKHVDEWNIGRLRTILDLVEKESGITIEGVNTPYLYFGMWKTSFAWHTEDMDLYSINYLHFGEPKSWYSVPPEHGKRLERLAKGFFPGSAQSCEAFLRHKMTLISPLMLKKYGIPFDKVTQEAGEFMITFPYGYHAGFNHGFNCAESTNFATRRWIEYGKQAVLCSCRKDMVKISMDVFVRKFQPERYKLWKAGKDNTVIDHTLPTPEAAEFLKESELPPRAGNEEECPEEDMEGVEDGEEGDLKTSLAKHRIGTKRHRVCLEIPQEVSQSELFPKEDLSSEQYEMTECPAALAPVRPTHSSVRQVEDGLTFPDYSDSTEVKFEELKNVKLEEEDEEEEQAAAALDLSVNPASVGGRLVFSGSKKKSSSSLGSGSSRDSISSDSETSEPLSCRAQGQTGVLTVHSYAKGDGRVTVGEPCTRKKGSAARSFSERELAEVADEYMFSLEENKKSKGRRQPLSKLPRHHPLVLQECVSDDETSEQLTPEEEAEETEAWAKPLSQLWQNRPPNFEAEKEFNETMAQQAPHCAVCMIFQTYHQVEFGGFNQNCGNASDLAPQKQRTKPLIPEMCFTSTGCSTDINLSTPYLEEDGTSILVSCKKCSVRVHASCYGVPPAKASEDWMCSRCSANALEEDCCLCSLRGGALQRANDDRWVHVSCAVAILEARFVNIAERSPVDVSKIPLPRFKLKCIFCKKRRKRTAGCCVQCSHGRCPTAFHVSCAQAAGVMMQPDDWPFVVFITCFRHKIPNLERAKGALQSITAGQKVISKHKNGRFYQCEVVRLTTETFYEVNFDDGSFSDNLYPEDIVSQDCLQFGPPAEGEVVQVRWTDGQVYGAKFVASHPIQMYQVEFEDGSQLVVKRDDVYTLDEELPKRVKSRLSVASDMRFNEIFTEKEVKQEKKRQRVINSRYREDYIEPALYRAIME
G9a block – blocks human histone lysine methyltransferase G9a | Q96KQ7 | G9a H3K9 monomethylation, AlphaScreen, 2 h | Potency, µM (doses to about 102 µM), without a hit: at the top dose activity, negative = inhibition, actives largely listed as inhibitors | 350,000 tested, 8.8% active | AID 504332; note: % is set by controls: 0 for no effect and ±100 for the full control effect; nearly all actives have a fitted effect of over 75% in size
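Quantitative HTS format: methyltransferase activity on a biotin-tagged H3K9 peptide is measured by AlphaScreen, using a rabbit anti-monomethyl-H3K9 antibody with streptavidin donor and anti-IgG acceptor beads. Final levels are 20 nM enzyme, 500 nM peptide, 20 uM SAM; 2 h RT.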
BAZ2B block – BAZ2B (human) inhibition; 360,000 tested, 4.4% active; AID 504333; Q9UIF8; Potency, µM (titrated, usually from 114 µM), for the others: top-dose activity change, negative = inhibition, actives largely listed as inhibitors; AlphaScreen BAZ2B-H3K14Ac peptide displacement; note: % is set by controls: 0 for no effect and ±100 for the full control effect; nearly all actives have a fitted effect of over 60% in size
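AlphaScreen displacement of biotin-H3(5-23)K14Ac peptide (50 nM final) from BAZ2B (50 nM final) in PBS pH 7.4, 0.01% Tween-20; complex preformed 30 min RT, then compounds (top 110 uM) 30 min RT, beads 20 min dark.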
Sfp PPTase inh – blocks B. subtilis Sfp PPTase activity | Q9F4F7 | Biochemical Sfp PPTase activity, qHTS | Potency, µM, without a hit: largest response in the series, negative = inhibition, actives largely listed as inhibitors | 310,000 tested, 3.5% active;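 note: the enzyme is Sfp with the accession as filed and its product quenches rhodamine fluorescence; 0% = enzyme reaction without inhibitor and -100% = no enzyme wells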
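After 15 min at room temperature with compound, 15 nM Sfp received 5 uM rhodamine-CoA plus 12.5 uM BHQ-2-ybbR (50 mM Hepes pH 7.6, 10 mM MgCl2). Rate came from the fluorescence difference over 30 min, ex 525/em 598 nm.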
PLK1 PBD inh – inhibitors of human PLK1 polo-box domain binding. 360,000 tested, 2.8% active. Potency, µM, for inactives: max response, negative = inhibition, hits mostly inhibitors. P53350. Plk1 PBD binding of FITC phosphopeptide, fluorescence polarization; note: series mostly up to about 57 µM; % is set by controls: 0 for no effect and ±100 for the full control effect; nearly all actives have a fitted effect of over 65% in size
HP1b chromo inh – HP1-beta chromodomain-methylated histone interaction inhibition | P83916 | AID 540317 | 390,000 tested, 0.56% active | AlphaScreen HP1-beta / biotin-H3K9me3 peptide binding | Potency, µM (doses to about 114 µM), without a hit: top-dose activity change, negative = inhibition, hits mostly inhibitors; note: nearly all actives have a fitted effect of over 70% in size
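AlphaScreen: HP1-beta (50 nM) preformed 30 min with biotin-H3(1-18)K9me3 peptide (50 nM) in PBS pH 7.4, 0.01% Tween-20. Compound added for 30 min at RT, then streptavidin donor/nickel chelate acceptor beads (10 ug/mL) for 30 min.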
The depositor's hits bear a star; ? = inconclusive; . = no result shown; ! = a repeat was not active; [ ] = remark or other dose. Calls come from the whole dose curve; as a rule, active = well fitted curve in the direction sought with a large enough effect; inconclusive = small, poorly fitted or top-dose-only effect, or another doubt; inactive = no such curve, though single readings can be large; an effect the other way counts as inactive or inconclusive. Potency is the fitted concentration of half-maximal effect.

SMILES | JMJD2A Tudor inh | G9a block | BAZ2B block | Sfp PPTase inh | PLK1 PBD inh | HP1b chromo inh
O=C(COC(=O)C1CC2CCCC(C1)C2=O)Nc1ccc(Cl)cn1 (stereo not given) | -4% | 11%[59 µM] | -3% | . | 3% | 28%
COc1cc(C(=O)Nc2nc(-c3ccc(C)cc3)cs2)ccc1OCC(=O)N1CCOCC1 | -26% | 8%[59 µM] | 0% | 2% | -8% | 11%
CCOc1ccc(-c2cc(OC(=O)c3ccc(OC)cc3)c3c(C)oc(C)c3c(=O)c2)cc1 | -30% | ? | -32% | . | . | 17%
CC(=O)Nc1ccc(S(=O)(=O)Nc2nc3ccccc3nc2Nc2ccc3ccccc3c2)cc1 | -10% | ? | -5% | 5% | 24µM* | 34%
O=C(Nc1ccc2oc(-c3ccc4ccccc4c3)nc2c1)c1cc(Cl)ccc1Cl | 13% | -43%[59 µM] | 5% | . | . | 38%
CC1=NN(c2ccc(C(=O)O)c(N)c2)C(=O)C1 | 50µM* | 4.5µM* | 40µM* | ? | -9% | 71µM*
Clc1ccc(-c2cn3nc4c(nc3n2)CCCC4)cc1 | -1% | ? | -37% | ? | ? | 50%
C=CCn1c(SCC(=O)NC2CC2)nc2sc(CC)cc2c1=O | ? | 3% | -8% | 17% | 27µM* | 17%
CCOc1ccc(N2C(=O)CC(Sc3nc4ccc(OCC)cc4s3)C2=O)cc1 (stereo not given) | -8% | . | . | . | -7% | 70%
CCNc1ncc2nc(CCc3ccccc3)c(=O)n(CCC#N)c2n1 | . | -1%[0.501 µM] | . | 31% | . | .
CCC(=O)N1c2ccccc2CC1C(=O)NCCc1ccc(SC)cc1 (stereo not given) | -8% | -8%[12.7 µM] | -21% | . | . | 29%
CCN1C(=O)[C@@H]2[C@@H](c3ccc(SC4CCCCC4)c(OC)c3)N3CCC[C@@]3(C(=O)OC)[C@@H]2C1=O | ? | -11%[2.33 µM] | ? | . | -8% | -10%
Cc1ccc(NC(=O)CNC(=O)Cc2cccc3ccccc23)c(O)c1 | -6% | -29% | 4% | . | 5% | 59%
CN(C(=O)c1ccncc1)c1nnc(-c2cccnc2)s1 | -11% | 16%[59 µM] | -5% | 18% | -6% | 18%
COc1ccc(-c2ncc(CN3CCC(CO)(Cc4cccc(OC)c4)CC3)cn2)cc1 | -23%[11.4 µM] | ? | -23% | 14% | -14% | 15%
CC(C)c1ccc(C(=O)NNC(=O)c2n[nH]c(=O)c3ccccc23)cc1 | -15% | 5µM* | 8% | . | -5% | 27%
O=C(NNc1nc(=O)c2cccnc2s1)c1ccccc1O | 50µM* | 50µM* | . | 20% | 27µM* | -5%
O=C(N/N=C/c1ccc(O)cc1O)c1ccncc1 | 56µM* | 41% | 32µM* | 13% | 3% | 51%
CCn1c(=O)cc(OCC(=O)NCc2ccco2)c2ccccc21 | ? | ? | ? | -1% | -16% | 9%
O=C(CCc1ccc(Oc2cc([N+](=O)[O-])cc([N+](=O)[O-])c2)cc1)Nc1cccc(Cl)c1 | -29% | 8.9µM* | ? | 2% | -12% | ?
COc1ccc(C2C=C(c3ccccc3)Nc3nc(NC(=O)/C=C/c4ccc(Cl)cc4)nn32)cc1 (stereo not given) | 6% | ? | -2% | . | . | 35%
COc1ccc(C2C=C3CNS(=O)(=O)C3CC2OC(=O)c2ccc(C(F)(F)F)cc2)cc1 (stereo not given) | -28% | . | . | 5% | . | 24%
Cc1ccc(C(=O)/C=C/c2cn(CC(O)CN3CCc4ccccc43)c3ccccc23)cc1 (stereo not given) | 25µM* | 13µM* | ? | . | . | -21%
Cc1cc(N2CCOCC2)ccc1/C=C1\NC(=O)N(Cc2ccccc2F)C1=O | -28% | 14%[59 µM] | -12% | 18% | -1% | 5%
COc1ccc(N2Cc3cccc(C(=O)Nc4ccc(Cl)cc4)c3C2=O)cc1 | -35% | -34%[59 µM] | ? | . | . | 10%
SMILES | JMJD2A Tudor inh | G9a block | BAZ2B block | Sfp PPTase inh | PLK1 PBD inh | HP1b chromo inh
CSCC[C@H](NC(=O)N1CCn2c1nc1ccccc12)C(=O)NCc1ccccc1 | ? | 45µM* | ? | 26% | -20% | 31%
CCc1nnc(NS(=O)(=O)c2ccc(NC(=O)OC)cc2)s1 | -1% | 18µM* | -24% | -14% | -28% | 70%
Cc1cc(C)nc(SC/C=C/c2ccccc2)n1 | 96% | . | 14% | 89µM* | ? | 202%
CCCc1cc(-n2ccnc2C)n2c(nc3ccccc32)c1C#N | 1% | . | . | . | -4% | 39%
S=C(c1ccc(Br)cc1)N1CCCC1 | 0% | 45µM* | -4% | -11% | ? | 11%
O=C1N/C(=C/c2ccsc2)C(=O)N1c1ccccc1 | 2% | . | -1% | -5% | 4% | 25%
CC(=O)Oc1ccc2c(C)cc(=O)oc2c1 | 12% | 0%[59 µM] | 8% | 18% | -4% | 38%
COC(CN(C(=O)CCl)C(C(=O)NC1CCCCC1)c1ccc(Cl)cc1)OC (stereo not given) | -9% | -6%[59 µM] | 10% | 7% | -9% | 22%
CC(C)(C)c1ccc(S(=O)(=O)N(CCCN2CCOCC2)Cc2cccs2)cc1 | 22µM* | 14µM* | 25µM* | 2.2µM* | -6% | 16µM*
Nc1c(Nc2ccccc2)c2ccccc2oc1=O | -34% | 50µM* | ? | -6% | 2% | -3%
O=c1oc2ccccc2c(Cl)c1CN1CCCCC1 | -8% | 50µM* | -16% | 16% | 12µM* | 33%
CN(CC1CCOCC1)C(=O)CC1C(=O)NCCN1Cc1ccc(-c2ccccc2)cc1 (stereo not given) | -12% | 4% | -12% | 15% | -13% | 31%
CCOc1ccc(-c2nc(SCC(=O)NC3CCCC3)c(-c3ccccc3)[nH]2)cc1OC | ? | ? | ? | . | . | -21%
CCOC(=O)c1c(C)sc(-c2c(-c3cccc(Cl)c3)[nH]c3c2c(=O)n(C)c(=O)n3C)c1O | ? | ? | ? | . | . | 23%
Cc1cc(C)cc(C(=O)NC(CC(N)=O)c2ccc(NC3CCCCCCCCCCC3)c([N+](=O)[O-])c2)c1 (stereo not given) | ? | 45µM* | ? | -9% | 0% | -3%
CC1(N=Cc2cc(Cl)ccc2O)COP(=O)(Nc2ccccc2)OC1 (stereo not given) | -8% | . | . | . | 1% | 31%
O=C(Nc1ccc2oc(-c3cccnc3)nc2c1)c1ccco1 | -13% | 50µM* | -32% | 9% | -8% | 35%
COc1ccc(Cl)cc1/C=C/c1ccc2cccc(O)c2n1 | -24% | -42% | ? | 9% | -1% | 37%
Cc1ccccc1/C=C1\C(=O)Nc2ccc(F)cc21 | -33% | -4% | ? | 4% | -6% | 37%
Cn1nc(C(=O)O)c(=O)n(C)c1=O | 89µM* | . | . | . | 27µM* | -39%
CCCCn1c(N)c(N(CC(C)C)C(=O)Cn2c(=O)cnc3ccccc32)c(=O)[nH]c1=O | 8% | 45µM* | -1% | . | 5% | 47%
CC(=O)Nc1ccc(S(=O)(=O)Nc2cccc(-c3cn4c(n3)SCC4)c2)cc1 | -30% | ? | . | 1% | -20% | 23%
